PubChem BioAssay AID1347416 (National Center for Advancing Translational Sciences (NCATS), 2020)
The whole screen tested about 4,100 compounds, of which about 1,600 (39%) were called active. About 25% were inconclusive and are not listed. The call rests on the fitted dose curve; in most records, active means well fitted inhibition curve with a large enough effect; inconclusive means small, poorly fitted or top-dose-only effect; inactive means no such curve, though single readings can be large or run the other way. This is one part of the list.

Test: qHTS Validation assay for Inhibitors of Plasmodium falciparum Dd2 growth in vitro; further: nearly all actives have a fitted effect of over 70% in size
Settings: P. falciparum Dd2 in RBCs, SYBR Green growth, 72 h; series mostly up to 28.7 µM
Outline: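 P. falciparum Dd2-infected red blood cells (2.5% hematocrit, 0.3% parasitemia) grown 72 h at 37 °C under 5% O2 with compounds in a titration, 29 uM to 0.5 nM final. Growth read as SYBR Green-1 fluorescence after ~16 h lysis; artesunate 300 nM as positive control.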
Potency means the concentration at half of the fitted maximal effect.

Potency, active:
Cc1nn2c(c1-c1ccccc1-c1ccccc1)N(CCC(C)C)CCC2 0.243 µM, C=C(C)COc1ccc(-c2[nH]ncc2Oc2ccccc2OCC)c(O)c1 2.99 µM, COc1ccc(-n2nc(C)c([C@@H]3C=C[C@@H](NCc4ccc(N(C)C)cc4)C3)c2C)cc1 4.33 µM, Cc1nn2c(c1-c1ccccc1Oc1ccccc1)N(Cc1cccc(O)c1)CCC2 10.9 µM, O=C1NC(=NC2CCCCC2)C2(CCN(Cc3ccc(F)cc3)C2)N1c1cc(F)cc(F)c1 (stereo not given) 4.22 µM, CCCCCCNC(=O)Cc1csc2nc(C)c(-c3cc(C)n(-c4cccc(C)c4)n3)c(=O)n12 15 µM, CCc1ccc(Oc2c(C(F)(F)F)oc3c(CN4CCN(CC)CC4)c(O)ccc3c2=O)cc1 0.376 µM, c1ccc(CCNc2ccnc3cc4ccccc4cc23)cc1 1.68 µM, O=C(C1CC1)N1CCc2cc(Br)cc(S(=O)(=O)N3CCN(c4cccc(C(F)(F)F)c4)CC3)c21 4.73 µM, O=C(NCC1CCCCC1)c1cc2ccccc2cc1O 9.44 µM, CCC(C)(C)n1nnnc1C(c1cccnc1)N1CCN(c2cccc(C(F)(F)F)c2)CC1 (stereo not given) 6.68 µM, COc1cc(O)c(C(CCN2CCCC(C)C2)c2cc(OC)c(OC)c(OC)c2)c(OC)c1 (stereo not given) 1.88 µM, CC(Sc1nc2ccccc2c(=O)n1C)C(=O)N(C)C1CCCCC1 (stereo not given) 5.31 µM, CCN1CCN(c2ccc(Nc3ccnc4ccccc34)cc2)CC1 1.06 µM, COc1ccc(S(=O)(=O)N2CCCCCC2)cc1NC(=O)c1c2c(nc3ccccc13)CCN(Cc1ccccc1)C2 4.73 µM, COc1cc2c3nnc(-c4ccc(F)cc4)c-3cn(Cc3ccccc3F)c2cc1OC 3.76 µM, CC1(c2ccccc2)N(Cc2ccccc2)C(=O)OC12CCN(Cc1cccnc1)CC2 (stereo not given) 15.3 µM, COc1cc(Br)c(C2CC(=O)Nc3cc4c(cc32)OCCO4)cc1OC (stereo not given) 2.37 µM, COc1ccc2[nH]c(C)c(CCN(Cc3cccs3)C(=S)Nc3ccccc3)c2c1 2.66 µM, Cc1ccc(Nc2nc3nonc3nc2Nc2cccc(C(F)(F)F)c2)cc1Cl 2.11 µM, Cc1nn2c(c1-c1ccccc1-c1ccccc1)N(Cc1cccc(O)c1)CCC2 4.85 µM, Cc1ccc(NC(=O)c2cc(C(=O)c3cc(Cl)ccc3O)cn(-c3ccc(C)cc3)c2=O)cc1 0.422 µM, O=C1CC(c2ccccc2)N(C(=O)CNC(=O)c2ccc3[nH]ccc3c2)CCCCCN1 (stereo not given) 15 µM, Cc1cc(Nc2cccc(F)c2)nc(NCc2ccccc2)n1 8.41 µM, Cc1cc(Nc2ccc(Cl)cc2)nc(NCc2ccccc2)n1 0.422 µM, COc1ccc(S(=O)(=O)Nc2ccc(C)n(CC(=O)Nc3ccccc3)c2=O)cc1 2.66 µM, Oc1c(C(Nc2nccs2)c2ccc(C(F)(F)F)cc2)ccc2cccnc12 (stereo not given) 5.31 µM, CN1CC2(CCCN(CC3CC3)C2)c2cc(C(=O)NCCOc3ccccc3)ccc21 (stereo not given) 17.2 µM, COC(=O)C1=C(C)NC(C)=C(C(=O)OC(C)(C)CN(C)CCC(c2ccccc2)c2ccccc2)C1c1cccc([N+](=O)[O-])c1 (stereo not given) 2.99 µM, CCCCn1cc(S(=O)(=O)c2ccc(Cl)cc2)c(=O)c2cc(F)c(N3CCCCC3)cc21 15 µM, CC1=C[C@@H](CNC(=O)COc2ccccc2)[C@H](C(C)C)C[C@H]1Cc1nnc(-c2cncn2C)o1 13.3 µM, CCc1cccc(-n2c(=O)c3cccnc3n2CC(=O)Nc2ccc(F)c(C)c2)c1 2.66 µM, Cc1ccccc1OCCSc1nc2ccc(NC(=O)c3ccccc3)cc2s1 15 µM, O=c1c2ccccc2sc2nc(C3CCCCC3)n(Cc3ccco3)c(=O)c12 7.5 µM, CCCCOc1ccc(NC2=NC3(CCCCC3)N=C(N)N2)cc1 8.41 µM, CC(C)CNC(=O)C(C)(C)Oc1nn(CC2CC2)c2ccc(CN3CCCC3)cc12 19.3 µM, COc1ccc(-c2nc(Cn3c(SCc4ccccc4F)nc4ccncc43)c(C)o2)cc1OC 8.41 µM, Oc1ccccc1Nc1nc(-c2ccccc2O)nc2ccccc12 0.944 µM, COc1ccc(-c2c(C#Cc3ccsc3)c3cc(-c4cccc5[nH]ccc45)ccc3n2C)cc1 6.68 µM, CC(=O)Nc1ccc(NC(=O)c2c(C)oc3ccn(Cc4ccc(F)cc4)c(=O)c23)cc1 10.6 µM, Cc1ccccc1CN1C[C@@H]2C[C@@H](c3cn[nH]c3-c3ccccc3)N3CCC[C@@]23C1=O 15 µM, CCCc1cc(=O)oc2cc(C)cc(OCC(=O)Nc3cccnc3)c12 0.531 µM, CC1(c2ccccc2)N(Cc2ccccc2F)C(=O)OC12CCN(Cc1cccc(O)c1)CC2 (stereo not given) 6.68 µM, CCCOc1ccc(CCc2n[nH]c(=S)n2Cc2ccccc2)cc1 5.31 µM, CC(C)Oc1ccc(CCc2n[nH]c(=S)n2Cc2ccccc2)cc1 5.31 µM

Potency, inactive:
CC(C)c1ccc(OCC(=O)NC2CCCC2)cc1, Cc1cc(C)c(S(=O)(=O)Nc2cc(Cl)c3oc4c(c3c2)C(=O)CCC4)cc1C, CCOC(=O)c1c(C)[nH]c(C(=O)OCc2c(C)noc2C)c1C, Cc1ccc(N(CC(=O)Nc2cccc(Cl)c2)S(=O)(=O)c2cccs2)cc1, CCCc1noc(-c2ccn3c(CNC(=O)c4cccc(N(C)C)c4)nnc3c2)n1, CN(CC1CCOC1)C(=O)Nc1ccc(Br)cc1 (stereo not given), COc1cccc(CNc2ccc3c(c2)nc(C)n3C)c1OC, Cc1cc(Br)ccc1NC(=O)c1ccc(NS(=O)(=O)c2c(C)noc2C)cc1, O=C1CN(Cc2ccc(-c3ccccc3)cc2)CCN1c1cc(Cl)ncn1, CNC(=O)c1cc(-c2ccncc2)cc2c1OCCN2Cc1cccnc1, COc1cc(SC)ccc1C(=O)N[C@H]1CCN2C(=O)N(c3ccc(Cl)cc3)C(=O)[C@@H]2C1, COc1cccc(NC(=O)N[C@H]2[C@H](O)[C@@H](Oc3ccccc3)[C@@H]3OC[C@H]2O3)c1, Cc1nn2c(c1-c1ccccc1Oc1ccccc1)N(C(=O)Cc1cccc(F)c1)CCC2, COC[C@@H]1CN(c2cnccn2)C[C@H]1C(=O)Nc1ccc(OC)nc1, CC(C)N1CCC(NC(=O)NC2CCCCC2)CC1, O=C(c1ccc2ncccc2c1)N1CCc2c(nc3cc[nH]n3c2=O)C1, Cc1cc(C)n(CC(=O)N[C@@H]2CN(Cc3cccnc3)C[C@H]2CN(C)C)n1, Cc1ccccc1C(=O)Nc1cccc(-c2nc3cccnc3s2)c1, CCc1nc2cc(N3CCC(C(=O)NCc4ccc5c(c4)OCO5)CC3)cnc2nc1CC, CC(C)CCNC(=O)c1ccc2c(c1)CC(=O)N2Cc1ccccc1, CCc1noc(-c2ccn3c(CNC(=O)Cc4cccc(F)c4)nnc3c2)n1, CCOC(=O)C1CCN(C(=O)CSc2nc(N)cc(=O)[nH]2)CC1, COC(=O)c1cccc(NC(=S)N[C@H]2CO[C@H]3[C@@H]2OC[C@H]3OC(=O)Nc2ccccc2)c1, O=C(c1ccc(F)c(Cl)c1)N1CCC[C@H]1c1nc(-c2ccccc2)no1, CNC(=O)c1cc(-c2ccc([S+](C)(=O)[O-])cc2)cc2c1OCCN2Cc1cccnc1, COc1ccc(-c2noc(-c3cccn3CC(=O)NC3CCCCC3)n2)cc1F, Cc1cc(C)c2nc(N3CCC(C(=O)N4CCCC4)CC3)sc2c1, CC1(CNc2ccccc2)COc2ccc(C(=O)NCCc3ccccc3)cc2N1 (stereo not given), CCOc1cc(C2c3c(-c4ccccc4O)n[nH]c3C(=O)N2Cc2cccnc2)ccc1O (stereo not given), O=C(c1cc2c(s1)CCCC2)N1CCc2c(nc3cc[nH]n3c2=O)C1, COc1ccc(CNC[C@H]2COCc3nc4cc(C(F)(F)F)ccc4n32)cn1, COc1cccc(C2Cn3nnc(-c4nc(-c5ccccc5Br)no4)c3CO2)c1 (stereo not given), COCCn1c(C)cnc1CC1CCN(C(=O)Nc2ccccc2F)C1 (stereo not given), COC[C@@H]1CN(C(=O)c2cccc(OC(F)(F)F)c2)C[C@H]1C(N)=O, O=C(O)CC1(CC(=O)N2CCN3C(=O)N(Cc4ccccc4)C(=O)[C@H]3C2)CCCC1, CC1Oc2ccc(NC(=O)c3ccc(Cl)c(Cl)c3)cc2CN(Cc2ccccc2F)C1=O (stereo not given), COc1cc(CN2CCC3(CC2)C(=O)NCN3Cc2ccc(Cl)cc2)ccc1F, O=C(Nc1ccccc1)c1cnc(N2CCCCC2)c2ccccc12, O=C(C1CC1)N(Cc1nc2ccccc2c(=O)[nH]1)Cc1cccs1, O=C(c1ccco1)N1CCC(Oc2ccccc2-c2nc(-c3ccccc3)no2)C1 (stereo not given), O=C1Nc2ccc(-c3cccc(C(F)(F)F)c3)cc2C(=O)N2CCN(C(=O)c3ccccc3)C[C@H]12, O=C(COC(=O)c1ccc(-n2cnnn2)cc1)c1ccc(Br)cc1, CCNC(=O)NC(=O)C(C)Sc1nc2ccccc2c(=O)n1-c1cccnc1 (stereo not given), Cc1ccccc1C(=O)N1CCCCC12Cc1ccccc1NC2=O (stereo not given), Cc1ccc(S(=O)(=O)N2CCC(C(=O)NCC3CC3)CC2)cc1
